SMILES strings stand for the structures. Active and inactive are the calls of the source. Rule as the data show it: active = inhibition of mean fluorescence above about 33%; inactive = the rest.

The record followed here is PubChem BioAssay AID1014 (NMMLSC, 2008).

The test can be described thus: blockers of bacterial quorum-sensing reporter fluorescence – flow cytometry, SAR analogs, SAR follow-up (AID 1014).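 Also: Staphylococcus aureus RN6390 with RNAIII-GFP reporter stimulated by AIP; bacteria incubated with compound for 3 hours at 37 °C.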 The note with it: at 20 µM, stronger effect = higher value; inhibition of percent positive cells: measured here: percent reporter-positive cells. On the technique in general: A flow cytometer gives signals particle by particle.

For the molecule `CCOC(=O)c1c(-c2cc(Cl)c(OC)c(Cl)c2)oc2ccc(O)cc12`, the inhibition of mean fluorescence is -4.9% (inactive) and the inhibition of percent positive cells was -0.4%.

For the molecule `COc1ccc(NC(=O)C(c2cc3c(cc2[N+](=O)[O-])OCO3)N2CCN(C=O)CC2)cc1` (centres undefined), the inhibition of mean fluorescence was -23.1% (inactive) and the inhibition of percent positive cells is 0%.

As to `Cc1ccc(S(=O)(=O)c2nnn3c2nc(Nc2cccc(C)c2)c2ccccc23)cc1`, the inhibition of mean fluorescence is 5.4% (inactive) and the inhibition of percent positive cells was 1.5%.

On to `Cc1ccc(Nc2nc3c(S(=O)(=O)c4ccc(C)cc4)nnn3c3ccccc23)cc1`, for which the inhibition of mean fluorescence was -16% (inactive) and the inhibition of percent positive cells was determined as 0.9%.

As for `COc1ccc(C(=O)N2CCC(C(=O)Nc3ccc4c(c3)OCO4)CC2)cc1`, the inhibition of mean fluorescence is -3.1% (inactive) and the inhibition of percent positive cells was determined as 0%.

For the molecule `COc1ccc(C(=O)c2coc3ccc(O)cc23)cc1`, the inhibition of mean fluorescence was 5% (inactive) and the inhibition of percent positive cells amounted to 0.8%.

On to `O=C(NCC(c1cccnc1)N1CCN(c2ccccc2F)CC1)c1ccc(F)cc1` (centres undefined), for which the inhibition of mean fluorescence was 11.5% (inactive) and the inhibition of percent positive cells was -1.8%.
